Inconclusive results are not listed. Active and inactive are the calls of the source. Unless noted, calls come from the whole dose curve; as a rule, active = well fitted curve in the direction sought with a large enough effect in the repeat runs; inconclusive = weak or mixed curves; inactive = no such curve, though single readings can be large; an effect the other way counts as inactive or inconclusive.
How the values were obtained:
[1] = qHTS assay to identify aromatase inhibitors - cell viability counter screen (AID 743084);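 note: cells stimulated with testosterone during compound exposure; nearly all actives have a fitted effect of over 55% in size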
[2] = biological target: Aryl hydrocarbon receptor (Homo sapiens) (UniProt P35869); assay: qHTS assay to identify small molecule that activate the aryl hydrocarbon receptor (AhR) signaling pathway (AID 743085);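 note: HG2L7.5c1 human HepG2 liver cells with stably integrated DRE-driven firefly reporter; series mostly up to about 70 µM; nearly all actives have a fitted effect of over 15% in size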
Chain of Aryl hydrocarbon receptor (Homo sapiens) (P35869 whole entry, looked up): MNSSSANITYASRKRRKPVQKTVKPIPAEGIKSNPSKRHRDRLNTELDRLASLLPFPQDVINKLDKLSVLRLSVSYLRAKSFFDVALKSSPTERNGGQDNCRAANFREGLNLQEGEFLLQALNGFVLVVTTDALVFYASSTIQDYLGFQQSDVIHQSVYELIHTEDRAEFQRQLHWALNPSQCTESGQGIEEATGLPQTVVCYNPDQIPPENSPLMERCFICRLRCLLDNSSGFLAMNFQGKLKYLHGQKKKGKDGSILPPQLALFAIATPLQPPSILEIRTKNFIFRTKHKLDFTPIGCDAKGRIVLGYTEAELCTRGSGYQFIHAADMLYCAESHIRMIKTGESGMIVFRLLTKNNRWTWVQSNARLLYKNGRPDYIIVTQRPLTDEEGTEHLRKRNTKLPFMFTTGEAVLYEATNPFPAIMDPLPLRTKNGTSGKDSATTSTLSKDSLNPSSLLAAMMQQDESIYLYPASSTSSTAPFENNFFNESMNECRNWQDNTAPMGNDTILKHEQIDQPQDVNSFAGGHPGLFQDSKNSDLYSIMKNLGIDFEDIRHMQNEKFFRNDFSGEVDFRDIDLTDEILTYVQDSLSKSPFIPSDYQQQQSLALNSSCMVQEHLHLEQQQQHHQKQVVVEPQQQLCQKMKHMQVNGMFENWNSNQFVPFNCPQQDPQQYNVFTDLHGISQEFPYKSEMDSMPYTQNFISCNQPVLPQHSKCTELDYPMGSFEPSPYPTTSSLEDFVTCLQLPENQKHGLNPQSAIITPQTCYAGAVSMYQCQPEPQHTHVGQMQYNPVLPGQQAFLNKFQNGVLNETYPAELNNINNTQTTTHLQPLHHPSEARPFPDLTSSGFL
In short: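 Reporter assay in engineered HepG2 line HG2L7.5c1, whose plasmid carries twenty dioxin responsive elements upstream of firefly luciferase. Treatment lasted 24 h at 37C; ONE-Glo luminescence gauged induction.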

[3] = qHTS assay to identify small molecule that activate the aryl hydrocarbon receptor (AhR) signaling pathway - cell viability counter screen (AID 743086);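 note: HepG2 liver cells carrying the AhR DRE luciferase reporter; series mostly up to about 70 µM; nearly all actives have a fitted effect of over 45% in size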
In short: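 HepG2-AhR-luc (HG2L7.5c1) cells, 4000/well, were preincubated 5 h at 37C, exposed to compound in qHTS format for 24 hr at 37C, then given CellTiter-Fluor for 30 min; viability was read as fluorescence in the reporter wells.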

[4] = biological target: Peroxisome proliferator-activated receptor gamma (Homo sapiens) (UniProt P37231); assay: qHTS assay to identify small molecule agonists of the peroxisome proliferator-activated receptor gamma (PPARg) signaling pathway (AID 743094; active = well fitted activation curve with a large enough effect in the signal ratio in the repeat runs, not every such curve was filed as active; the % refers to the signal ratio)
Chain of Peroxisome proliferator-activated receptor gamma (Homo sapiens) (P37231 whole entry, looked up): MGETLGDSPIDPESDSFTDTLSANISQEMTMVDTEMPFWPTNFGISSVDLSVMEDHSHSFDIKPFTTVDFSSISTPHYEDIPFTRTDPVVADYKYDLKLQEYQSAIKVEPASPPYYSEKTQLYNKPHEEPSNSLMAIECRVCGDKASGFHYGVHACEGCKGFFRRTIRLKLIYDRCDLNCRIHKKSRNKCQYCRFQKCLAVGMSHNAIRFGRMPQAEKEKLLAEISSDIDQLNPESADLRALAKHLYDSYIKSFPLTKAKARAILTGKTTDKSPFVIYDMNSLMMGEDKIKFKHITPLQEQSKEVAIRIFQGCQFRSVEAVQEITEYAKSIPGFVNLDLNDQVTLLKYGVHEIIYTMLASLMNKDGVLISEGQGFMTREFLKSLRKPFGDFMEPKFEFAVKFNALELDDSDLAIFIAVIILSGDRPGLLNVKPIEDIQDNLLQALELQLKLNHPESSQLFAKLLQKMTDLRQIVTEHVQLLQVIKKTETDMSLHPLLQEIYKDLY
In short: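 Cells from the PPARg UAS-bla HEK293H line are plated and incubated 5 h at 37C. Compounds in DMSO are pinned in and left 17 h at 37C. LiveBLAzer B/G substrate is then added for 1 h at room temperature before fluorescence is measured.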

[5] = biological target: Peroxisome proliferator-activated receptor gamma (Homo sapiens) (UniProt P37231); assay: qHTS assay to identify small molecule antagonists of the peroxisome proliferator-activated receptor gamma (PPARg) signaling pathway (AID 743191; calls by dose curve; note: series mostly up to about 63 µM; nearly all actives have a fitted effect of over 30% in size)
In short: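 GeneBLAzer PPARg UAS-bla HEK293H cells carrying a UAS-driven beta-lactamase reporter were plated at 3000 cells/well, preincubated 5 h at 37C, then given compound for 17 h at 37C; LiveBLAzer B/G FRET substrate was read after 1 h at room temperature.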

[6] = qHTS assay to identify small molecule antagonists of the peroxisome proliferator-activated receptor gamma (PPARg) signaling pathway - cell viability counter screen (AID 743194); note: nearly all actives have a fitted effect of over 55% in size
In short: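 PPARg-UAS-bla HEK293H cells were plated, rested 5 h at 37 C, then treated with compounds plus rosiglitazone (50 nM final) for 17 h at 37 C; viability was then read by CellTiter-Glo luminescence after 30 min at room temperature.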

[7] = qHTS assay for small molecule agonists of the antioxidant response element (ARE) signaling pathway - cell viability counter screen (AID 743203; calls by dose curve; note: nearly all actives have a fitted effect of over 55% in size)
In short: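 Cytotoxicity was tested in parallel with the ARE reporter screen. ARE-bla HepG2 cells were exposed to compounds for 16 hrs, and viability was taken from CellTiter-Glo luminescence.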

[8] = qHTS assay for small molecule activators of the heat shock response signaling pathway - cell viability counter screen (AID 743209); note: nearly all actives have a fitted effect of over 50% in size
In short: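 Cytotoxicity counter screen run in parallel with the HSE beta-lactamase reporter, using the same wells. HeLa HSE-bla cells received compound for 5 h at 37 C; ATP-based CellTiter-Glo luminescence was measured after 30 min at room temperature.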

[9] = qHTS assay for small molecule activators of the heat shock response signaling pathway (AID 743210; active = well fitted activation curve with a large enough effect in the signal ratio in the repeat runs, with a control signal flat, not every such curve was filed as active; the % refers to the signal ratio; note: series mostly up to about 63 µM)
In short: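 Heat shock element–beta-lactamase HeLa reporter cells; qHTS with compounds for 5 h at 37 C; detection by FRET substrate fluorescence after 2.5 h at RT.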

[10] = qHTS assay to identify small molecule agonists of the peroxisome proliferator-activated receptor delta (PPARd) signaling pathway - cell viability counter screen (AID 743211); note: nearly all actives have a fitted effect of over 55% in size
In short: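 Multiplexed format: after the 2 h room-temperature LiveBLAzer B/G FRET step, CellTiter-Glo was added to the same wells. Luminescence after 30 min gave cell viability; compound exposure was 17 h at 37C.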

[11] = qHTS assay to identify small molecule agonists of the farnesoid-X-receptor (FXR) signaling pathway - cell viability counter screen (AID 743218); note: nearly all actives have a fitted effect of over 45% in size
In short: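 Cells were seeded, left 5 h at 37 C and 5% CO2, then dosed with compound in DMSO for 16 h. After the beta-lactamase FRET read, CellTiter-Glo was added and luminescence measured 30 min later.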

[12] = biological target: Vitamin D3 receptor (Homo sapiens) (UniProt P11473); assay: qHTS assay to identify small molecule agonists of the vitamin D receptor (VDR) signaling pathway (AID 743222; calls by dose curve)
Chain of Vitamin D3 receptor (Homo sapiens) (P11473 whole entry, looked up): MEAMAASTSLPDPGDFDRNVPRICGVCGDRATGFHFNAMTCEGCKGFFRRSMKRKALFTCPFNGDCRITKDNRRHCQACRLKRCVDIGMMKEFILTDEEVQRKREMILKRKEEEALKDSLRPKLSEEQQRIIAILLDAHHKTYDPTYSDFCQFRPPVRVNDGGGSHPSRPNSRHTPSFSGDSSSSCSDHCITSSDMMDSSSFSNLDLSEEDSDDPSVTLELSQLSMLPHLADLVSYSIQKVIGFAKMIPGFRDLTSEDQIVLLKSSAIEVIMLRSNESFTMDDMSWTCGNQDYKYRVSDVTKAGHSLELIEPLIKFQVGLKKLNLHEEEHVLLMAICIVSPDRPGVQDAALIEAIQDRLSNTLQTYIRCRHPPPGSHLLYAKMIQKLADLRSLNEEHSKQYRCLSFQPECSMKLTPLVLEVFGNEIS
In short: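 Cells carrying a VDR-driven beta-lactamase reporter are seeded at 2,000 per well and rested 4 h. Compounds in DMSO are added for 16 h at 37C, and FRET substrate fluorescence is measured after 2 h at room temperature.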

[13] = biological target: Vitamin D3 receptor (Homo sapiens) (UniProt P11473); assay: qHTS assay to identify small molecule antagonists of the vitamin D receptor (VDR) signaling pathway (AID 743223; active = well fitted inhibition curve with a large enough effect in the signal ratio in the repeat runs, not every such curve was filed as active; the % refers to the signal ratio)
In short: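 After VDR-bla cells are plated and left 4 h at 37C, DMSO-dissolved compounds and 3 nM (final) calcitriol agonist are added. Incubation continues 16 h at 37C; FRET beta-lactamase substrate then develops 2 h at room temperature.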

[14] = biological target: Peroxisome proliferator-activated receptor delta (Homo sapiens) (UniProt Q03181); assay: qHTS assay to identify small molecule agonists of the peroxisome proliferator-activated receptor delta (PPARd) signaling pathway (AID 743212; calls by dose curve)
Chain of Peroxisome proliferator-activated receptor delta (Homo sapiens) (Q03181 whole entry, looked up): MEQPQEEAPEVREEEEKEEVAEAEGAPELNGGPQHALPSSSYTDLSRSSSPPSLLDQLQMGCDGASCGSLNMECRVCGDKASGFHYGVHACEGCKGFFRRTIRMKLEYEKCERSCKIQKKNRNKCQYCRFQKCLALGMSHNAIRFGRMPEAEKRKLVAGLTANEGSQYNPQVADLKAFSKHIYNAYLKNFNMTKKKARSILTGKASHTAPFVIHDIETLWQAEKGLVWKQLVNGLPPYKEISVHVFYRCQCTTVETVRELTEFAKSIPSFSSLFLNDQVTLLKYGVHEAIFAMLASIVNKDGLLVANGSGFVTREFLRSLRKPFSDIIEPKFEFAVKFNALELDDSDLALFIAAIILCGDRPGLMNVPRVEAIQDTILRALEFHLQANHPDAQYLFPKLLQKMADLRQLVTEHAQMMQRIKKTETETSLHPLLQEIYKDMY
In short: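 Beta-lactamase reporter read by fluorescence (LiveBLAzer B/G FRET, 2 h, room temperature). Test agents, in DMSO, incubated at 37 C with PPARd-bla HEK293H cells.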

[15] = qHTS assay to identify small molecule antagonists of the peroxisome proliferator-activated receptor delta (PPARd) signaling pathway - cell viability counter screen (AID 743213); note: nearly all actives have a fitted effect of over 50% in size
In short: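 Cytotoxicity counter screen: CellTiter-Glo luminescence read 30 min after addition, in the same wells as the reporter assay. There, PPARd UAS-bla HEK293H cells (3000/well) were treated 17 h at 37 C with compound and 300 nM L165041.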

[16] = biological target: Peroxisome proliferator-activated receptor delta (Homo sapiens) (UniProt Q03181); assay: qHTS assay to identify small molecule antagonists of the peroxisome proliferator-activated receptor delta (PPARd) signaling pathway (AID 743215; active = well fitted inhibition curve with a large enough effect in the signal ratio in the repeat runs, not every such curve was filed as active; the % refers to the signal ratio;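 note: cells stimulated with agonist L165041 at 300 nM final during compound exposure; series mostly up to about 62 µM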)
In short: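 Cells: HEK293H with a UAS-driven beta-lactamase reporter responsive to PPARd. Compounds were co-added with L165041 (300 nM, final) and incubated 17 h at 37 C before a 2 h room-temperature FRET substrate step and fluorescence reading.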

[17] = qHTS assay to identify small molecule antagonists of the farnesoid-X-receptor (FXR) signaling pathway - cell viability counter screen (AID 743221; active = well fitted cell-killing curve with a large enough effect in the repeat runs, not every such curve was filed as active; note: nearly all actives have a fitted effect of over 50% in size)
In short: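 CellTiter-Glo, 30 min RT, luminescence; same wells as the LiveBLAzer FRET read. Cells: FXR-UAS-bla HEK 293T. Treatment: compound with chenodeoxycholic acid 50 uM final, 16 h at 37 C.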

[18] = biological target: Bile acid receptor (Homo sapiens) (UniProt Q96RI1); assay: qHTS assay to identify small molecule antagonists of the farnesoid-X-receptor (FXR) signaling pathway (AID 743217; active = well fitted inhibition curve with a large enough effect in the signal ratio in the repeat runs, not every such curve was filed as active; the % refers to the signal ratio)
Chain of Bile acid receptor (Homo sapiens) (Q96RI1 whole entry, looked up): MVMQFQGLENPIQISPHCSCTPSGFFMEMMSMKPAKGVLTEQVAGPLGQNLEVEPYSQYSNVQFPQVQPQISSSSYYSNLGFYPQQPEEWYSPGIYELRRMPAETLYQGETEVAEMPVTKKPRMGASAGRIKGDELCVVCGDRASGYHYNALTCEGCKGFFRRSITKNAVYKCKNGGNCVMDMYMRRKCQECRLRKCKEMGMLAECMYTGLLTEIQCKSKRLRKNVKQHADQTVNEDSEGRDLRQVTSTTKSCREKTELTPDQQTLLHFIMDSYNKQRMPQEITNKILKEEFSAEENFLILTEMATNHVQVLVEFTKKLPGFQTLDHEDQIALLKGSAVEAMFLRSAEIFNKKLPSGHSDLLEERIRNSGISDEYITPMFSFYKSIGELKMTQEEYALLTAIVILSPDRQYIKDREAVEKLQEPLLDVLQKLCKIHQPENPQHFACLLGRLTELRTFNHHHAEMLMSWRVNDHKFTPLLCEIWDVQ
In short: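 Cells carrying a UAS-driven beta-lactamase reporter (GeneBLAzer FXR-UAS-bla HEK 293T) were plated and rested 5 h at 37 °C. Compounds in DMSO were added alongside chenodeoxycholic acid agonist at 50 uM final and left 16 h at 37 °C before FRET substrate readout.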

[19] = biological target: Bile acid receptor (Homo sapiens) (UniProt Q96RI1); assay: qHTS assay to identify small molecule agonists of the farnesoid-X-receptor (FXR) signaling pathway (AID 743220; active = well fitted activation curve with a large enough effect in the signal ratio in the repeat runs, not every such curve was filed as active; the % refers to the signal ratio)
In short: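 FXR-UAS-bla HEK 293T cells carrying a UAS-driven beta-lactamase reporter were plated for 5 h at 37C/5% CO2, then exposed to DMSO-dissolved Tox21 10K compounds for 16 h at 37C. A LiveBLAzer B/G FRET substrate was loaded for 2 h at room temperature before fluorescence reading.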

Measured: Potency

CCN1CCC[C@H]1CNC(=O)c1cc(S(N)(=O)=O)ccc1OC
inactive: [1] | [2] | [3] | [4] | [5] | [6] | [7] | [8] | [9] | [10] | [11] | [12] | [13]

NC(=O)c1ccc([N+](=O)[O-])cc1
inactive: [1] | [2] | [3] | [4] | [5] | [6] | [7] | [8] | [10] | [14] | [15] | [16] | [11] | [17] | [12]

O=C(O)CCCc1ccccc1
inactive: [1] | [2] | [3] | [4] | [5] | [6] | [7] | [8] | [9] | [10] | [15] | [11] | [17] | [12] | [13]

Nc1ccc(S(=O)(=O)Nc2ccnn2-c2ccccc2)cc1
inactive: [1] | [2] | [3] | [4] | [5] | [6] | [7] | [8] | [9] | [10] | [15] | [18] | [11] | [19] | [17] | [12] | [13]

O=C1CCCC(=O)C1
inactive: [1] | [2] | [3] | [4] | [5] | [6] | [7] | [8] | [10] | [15] | [19] | [17] | [12] | [13]

CC(C(=O)O)c1ccc(CC2CCCC2=O)cc1 (stereo not given)
inactive: [1] | [2] | [3] | [4] | [5] | [6] | [7] | [8] | [10] | [14] | [15] | [16] | [11] | [19] | [17] | [12] | [13]

Cc1cc2c(cc1S(N)(=O)=O)S(=O)(=O)CCC2
inactive: [1] | [2] | [3] | [4] | [5] | [6] | [7] | [8] | [9] | [10] | [15] | [16] | [11] | [17]

O=C1CCCN1C1CCCCC1
inactive: [1] | [2] | [3] | [4] | [5] | [6] | [7] | [8] | [9] | [10] | [15] | [18] | [11] | [19] | [17] | [12] | [13]

CCCCCCCCCCCC
inactive: [1] | [2] | [3] | [4] | [5] | [6] | [7] | [8] | [10] | [11] | [17]

C=COCC1CCC(CO)CC1 (stereo not given)
inactive: [1] | [2] | [3] | [4] | [5] | [6] | [7] | [8] | [9] | [10] | [14] | [16] | [11] | [19] | [17] | [12] | [13]

O=Cc1cccc([N+](=O)[O-])c1
inactive: [1] | [2] | [3] | [4] | [5] | [6] | [7] | [8] | [9] | [10] | [14] | [15] | [16] | [11] | [17] | [12] | [13]

O=C(CCCN1CCN(c2ccccn2)CC1)c1ccc(F)cc1
inactive: [1] | [2] | [3] | [4] | [5] | [6] | [7] | [8] | [9] | [10] | [14] | [15] | [11] | [17] | [12] | [13]

COCCc1ccc(OCC(O)CNC(C)C)cc1 (stereo not given)
inactive: [1] | [2] | [3] | [4] | [5] | [6] | [7] | [8] | [10] | [14] | [16] | [18] | [11] | [19] | [17] | [12] | [13]

CC(=O)Nc1ccc(S(N)(=O)=O)cc1
inactive: [1] | [2] | [3] | [4] | [5] | [6] | [7] | [8] | [9] | [10] | [14] | [18] | [11] | [19] | [17] | [12]

Cc1cccn2c(=O)c(-c3nnn[nH]3)cnc12
inactive: [1] | [2] | [3] | [4] | [5] | [6] | [7] | [8] | [9] | [10] | [14] | [15] | [17]

Nc1nc2c(ncn2COC(CO)CO)c(=O)[nH]1
inactive: [1] | [2] | [3] | [4] | [5] | [6] | [7] | [8] | [9] | [10] | [14] | [16] | [11] | [17] | [12] | [13]

CCn1ccnc1CC1COc2ccccc2O1 (stereo not given)
inactive: [1] | [2] | [3] | [4] | [5] | [6] | [7] | [8] | [9] | [10] | [14] | [16] | [11] | [19] | [17]
